40 molecules from PubChem BioAssay (NCATS) can be followed below.

SMILES strings stand for the structures. Records with an inconclusive call do not appear. Unmarked numbers belong to inactive results. The source made the active and inactive calls. Calls come from the whole dose curve; as a rule, active = well fitted cell-killing curve with a large enough effect; inconclusive = small, poorly fitted or top-dose-only effect, or effect the other way; inactive = no such curve, though single readings can be large or run the other way.

One may read the viability as a read-out of living cells in per cent, often relative to untreated cells.
Potency is the fitted concentration of half-maximal effect.

A short description of the assay: Quantitative highthroughput screen to assess conditional lethalithy of SEM cells grown in RPMI1640 with dialyzed fetal bovine serum (RPMI+ds) (AID 1963884). Note: nearly all actives have a fitted effect of over 35% in size. The note with it: SEM B-ALL cells, RPMI+dialyzed FBS, CellTiter-Glo viability, 48 h; series mostly up to 45.8 µM; viability: at the top concentration. The source says:
Assay Provider: Jason Cantor Ph.D.
Department of Biochemistry
University of Wisconsin-Madison, Madison, WI, USA
Chemical screening studies have identified drug sensitivities across hundreds of cancer cell lines but most putative therapeutics fail to translate. Discovery and development of drug candidates in models that more accurately reflect nutrient levels in human blood is a major challenge. Here we performed high-throughput screens in conventional versus Human Plasma-Like Medium (HPLM) to identify compounds that were "missed" when screening using the artificial culture condition. Sets of conditional anticancer compounds spanned phases of clinical development and included non-oncology drugs were assessed. […] We also traced conditional phenotypes for several chemotherapeutics to availability of HPLM-specific metabolites and confirmed others for compounds whose reported targets are encoded by nonessential genes. Our findings establish generalizable strategies for exploiting conditional lethality in HPLM to reveal therapeutic candidates and mechanisms of action in cancer cells.
Described herein are the results of each viability screens against three cell lines: NOMO1 (an acute myeloid leukemia cell line); P12-Ichikawa (a T-cell acute lymphoblastic leukemia); and SEM (a B-cell ALL). Each assay was screened using 3 different cell culture media: homemade human plasma-Like medium with 10% dialyzed fetal bovine serum (HPLM+ds); RPMI1640 with 10% untreated FBS and 5mM glucose (RPMI+s); and RPMI1640 with 10% dialyzed fetal bovine serum and 5 mM glucose (RPMI+ds).
PROTOCOL TABLE (as described by Inglese J, Shamu CE and Guy RK. 2007)
SEQUENCE No. (e.g., 1, 2, 3, etc.); […] (e.g., Cells, Incubation, Reagent, etc.); VALUE and DESCRIPTION.
1; Cells; 5 uL; white, solid bottom 1536-well Greiner assay plate.
2; Compounds; 23 nL; Kalypsis pin tool (Wako USA) equipped with a 1536-well pin head to transfer to the assay plates.
3; Incubation; 48 hours; 37C incubation.
4; Reagent; 3 uL; CellTiter Glo (Promega).
5; Incubation; 5 min, room temperature
6; Detection; Luminescence, Viewlux PerkinElmer.
NOTES (numbers refer to Sequence numbers above)
1. Briefly, 5 ul of cell reagent was dispensed using a Multidrop Combi Dispenser. The NOMO1 and SEM cells were plated at 500 cells/well and the P12-Ichikawa line at 1000 cells/well.
2. After seeding the cells, 23 nL of MIPE 4.1 library compounds (in DMSO) were added to each plate using a Kalypsys 1536 Pintool dispenser. Bortezomib at final concentration of […] and DMSO were added to each plate as positive and negative controls respectively. For each screen, MIPE 4.1 compounds were added over an eleven-point concentration range […] in 3-fold dilutions.
3. Each plate was covered with a stainless steel gasketed lid to prevent evaporation and incubated for 48 hour at 37C, 95% relative humidity, and 5% CO2.
4-5. Three microliter CellTilter-GloTM luminescent substrate mix (Promega) reagent was added to the assay plate and incubated at room temperature for 5 min.
6. The luminescence signal was measured using a ViewLux (PerkinElmer) multiplate reader with a 2 second exposure time per plate. Data for each compound were normalized as percent viability such that measurements for DMSO and the empty well controls in each plate were defined as 100% and 0%, respectively.
Background: In ATP-based viability assays light output follows the ATP content of the culture.
In the case of `O=C(NC1CCOCC1)c1ccc(-c2cc(-c3cn[nH]c3-c3ccccn3)ccn2)cc1`, the “viability” value was 113%.
Same read-out and setting: the same measure for `C[C@]12CCC3=C4CCC(=O)C=C4CC[C@@H]3[C@H]1CC[C@@]2(O)CC#N`: 102%.
On to `CN1CCC(CNc2ccc3ncc(-c4cccc(OC(F)(F)F)c4)n3n2)CC1`, for which the Potency was 1320 nM (active).
For the molecule `CC(C)(C)NCC(O)c1ccc(O)c(CO)c1` (stereo not given), the “viability” value is 111%.
Same read-out and setting: the same measure for `CC(c1cc2ccccc2s1)N(O)C(N)=O` (stereo not given): 82%.
Consider `O=C1NC(=O)C(=Cc2ccc3nccc(-c4ccncc4)c3c2)S1`, for which the Potency was 833 nM (active).
As to `Cc1c(C(=O)Nc2ccc(N3C[C@@H](C)O[C@@H](C)C3)nc2)cccc1-c1ccc(OC(F)(F)F)cc1`, the Potency was 2350 nM (active).
On the same count and under the same terms, the figure for `O=C1c2c(O)ccc(O)c2C(=O)c2c(NCCNCCO)ccc(NCCNCCO)c21` is 332 nM (active).
For the molecule `COc1ccc(C2(C#N)CCC(C(=O)O)CC2)cc1OC1CCCC1` (stereo not given), the “viability” value is 99.5%.
`Clc1ccc(C(c2ccc(Cl)cc2)n2cc[n+](CC(OCc3ccc(Cl)cc3Cl)c3ccc(Cl)cc3Cl)c2)cc1` (stereo not given): the Potency is 20900 nM (active).
The same measure, in the same setting: the same measure for `CC(C)n1nc(-c2ccc3oc(N)nc3c2)c2c(N)ncnc21`: 469 nM (active).
For `C[C@@H](NCCCc1cccc(C(F)(F)F)c1)c1cccc2ccccc12`, the “viability” value is 97.9%.
Turning to `Cc1ccc(NC(=O)Nc2cc(C(F)(F)F)ccc2F)cc1Nc1ccc2c(c1)NC(=O)C2=Cc1ccc[nH]1`, the Potency is 16600 nM (active).
On the same count and under the same terms, the same measure for `O=C(C=Cc1cccc(S(=O)(=O)Nc2ccccc2)c1)NO`: 762 nM (active).
With `O=C(NCCS(=O)(=O)c1ccc(C(F)(F)F)cn1)c1ccc(Cl)cc1`, the “viability” value is 97%.
Still for that read-out and setting: the same measure for `Nc1ccn(C2CO[C@H](CO)O2)c(=O)n1` (stereo not given in full): 85.9%; for `Cc1ncc([N+](=O)[O-])n1CCO`: 103%; for `O=C(O)c1cc(O)c2c(c1)C(=O)c1cccc(O)c1C2=O`: 90.4% [at 92.2 µM].
As to `Cc1ccc(S(=O)(=O)NC(=O)NN2CC3CCCC3C2)cc1` (stereo not given), the Potency is 2960 nM (active).
Regarding `CC(=O)OCCN1C(=O)c2c(C)nc3ccc(S(=O)(=O)N4CCOCC4)cc3c2C1=O`, the “viability” value is 102%.
Take `Clc1ccc2c(c1)C(N1CCNCC1)=Nc1ccccc1O2`: the “viability” value is 96%.
In the case of `CC(O)C1C(=O)N2C(C(=O)O)=C(SC3CNC(C(=O)N(C)C)C3)C(C)C12` (stereo not given), the “viability” value is 79.4%.
On to `OC(CCN1CCCCC1)(c1ccccc1)C1CC2C=CC1C2` (stereo not given), for which the “viability” value is 105%.
In the case of `CCOC(=O)C(C)Oc1cccc2c(=O)n(CC(=O)Nc3ccc4c(c3)OCCO4)ccc12` (stereo not given), the “viability” value was 109%.
On the same count and under the same terms, the same measure for `NC[C@H]1O[C@H](O[C@@H]2[C@@H](O)[C@@H](O[C@H]3O[C@H](CO)[C@@H](O)[C@H](N)[C@@H]3O)[C@H](N)C[C@@H]2N)[C@H](O)[C@@H](O)[C@H]1O`: 89.5%; for `CC(C)[C@H](O)C(=O)N[C@@H](C)C(=O)N[C@@H]1C(=O)N(C)CCc2ccccc21`: 101%.
On to `CCn1cc(-c2ccnc3[nH]c(-c4cccc(CN(C)C)c4)cc23)c(-c2ccc(NC(=O)N(C)C)cc2)n1`, for which the Potency is 59 nM (active).
Take `CN(C)c1ccccc1CN1CCCN(Cc2ccccc2N(C)C)C1c1ccncc1`: the “viability” value was 86.6%.
On the same count and under the same terms, the same measure for `Nc1nc(Cl)nc2c1ncn2[C@@H]1O[C@H](CO)[C@@H](O)[C@H]1F`: 3.5%.
For `Cc1nc(NC(=O)N2CCC[C@@H]2C(N)=O)sc1-c1csc(C(C)(C)C)n1`, the Potency is 1050 nM (active).
For `COc1cc2ncn(-c3cc(OCc4ccccc4C(F)(F)F)c(C(N)=O)s3)c2cc1OC`, the Potency was 2640 nM (active).
Turning to `O=C1C(CCC(O)c2ccc(F)cc2)C(c2ccc(O)cc2)N1c1ccc(F)cc1` (stereo not given), the “viability” value was 93.8%.
Take `CN(NC(=O)CC(=O)NN(C)C(=S)c1ccccc1)C(=S)c1ccccc1`: the Potency is 41.7 nM (active).
Still for that read-out and setting: the same measure for `CC(C=CC(=O)NO)=C[C@@H](C)C(=O)c1ccc(N(C)C)cc1`: 590 nM (active).
With `CNC1[C@H](O)C(O[C@@H]2C(O)C(O[C@H]3O[C@H]([C@@H](C)NC)CC[C@H]3N)[C@@H](N)C[C@H]2N)OC[C@]1(C)O` (stereo not given in full), the “viability” value was 98.2%.
In the case of `Fc1ccc([C@@H]2CCNC[C@H]2COc2ccc3c(c2)OCO3)cc1`, the Potency was 14800 nM (active).
`CCC[C@@H]1C[C@@H](C(=O)N[C@@H]([C@H]2O[C@H](SC)[C@H](O)[C@@H](O)[C@H]2O)[C@@H](C)O)N(C)C1`: the “viability” value is 102%.
Turning to `CN(C)c1ccc(C(=C2C=CC(=[N+](C)C)C=C2)c2ccc(N(C)C)cc2)cc1`, the Potency was 93.5 nM (active).
For the molecule `CC[C@]1(O)C[C@H]2CN(CCc3c([nH]c4ccccc34)[C@@](C(=O)OC)(c3cc4c(cc3OC)N(C=O)[C@H]3[C@@](O)(C(=O)OC)[C@H](OC(C)=O)[C@]5(CC)C=CCN6CC[C@]43[C@@H]65)C2)C1`, the Potency was 46.9 nM (active).
On the same count and under the same terms, the same measure for `COCCn1c2c([n+](Cc3cnccn3)c1C)C(=O)c1ccccc1C2=O`: 41.8 nM (active).
